# Hits are enriched below; roughly 7.9% of the tested compounds scored in any of these assays.
# HCMV antiviral: blocks human cytomegalovirus replication; HFF cells, HCMV-luciferase reporter, 72 h; stronger effect = lower value; activity change, negative = inhibition, % at 57.5 µM; 4.5% of 410,000 active; AID 1259415; in the data active = activity change below about -60%; inconclusive = no clear call, values can overlap the other calls; inactive = above about -39%
#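 Cell-based, HFFs, 1000 cells/well, 16 h 37C; cpds in DMSO + HCMV-luc, MOI 1 PFU/cell; 72 h 37C; OneGlo luminescence after 5 min RT; norm. to buffer vs Salinomycin 10uM.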
# HCV inhibitor: HCV inhibition; Huh7.5.1 HCVcc-Cre infection, luciferase reporter, 44 h; Potency, µM (doses to about 41.8 µM), for inactives: at the top dose activity change, negative = inhibition, most hits filed as inhibitors; 3.4% of 340,000 active; active = well fitted inhibition curve with a large enough effect; inconclusive = small, poorly fitted or top-dose-only effect, or another doubt; inactive = no such curve, though single readings can be large or run the other way; also: potency is read from the fitted curve at half-maximal effect
#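 1,000 cells/well; 4 h culture; + compound; + HCVcc-Cre (~0.5 moi); 44 h; luciferase substrate, RT 15 min; read 15 sec.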
# MARV entry inh: Marburg virus entry inhibition; Potency, µM (doses to about 37.8 µM), without a hit: at the highest dose activity change, negative = inhibition, most hits filed as inhibitors; 1.8% of 300,000 active; Marburg virus pseudotyped entry inhibition, cell reporter; calls by dose curve; tested in HEK293 cells; also: potency is read from the fitted curve at half-maximal effect
# LASV entry inh: inhibitors of Lassa virus binding or cell entry; Potency, µM (highest dose often 37.9 µM), for inactives: at the top dose activity change, negative = inhibition, actives largely listed as inhibitors; 1.2% of 300,000 active; Lassa virus pseudotype entry inhibition, cell reporter; calls by dose curve; tested in HEK293 cells; also: potency is read from the fitted curve at half-maximal effect; nearly all actives have a fitted effect of over 50% in size
# FMDV inh: antivirals against foot and mouth disease virus. Potency, µM (doses to about 57.9 µM), for the others: at the highest dose activity change, negative = inhibition, most hits filed as inhibitors. 1.2% of 410,000 active. FMDV antiviral cell-based qHTS; calls by dose curve; tested in HEK293T cells; also: read-out not given here; potency is read from the fitted curve at half-maximal effect; nearly all actives have a fitted effect of over 45% in size
# Active calls of the source: *; ? = inconclusive; . = not tested or not shown; [ ] = remark or other dose. % is scaled to controls: 0 for no effect and ±100 for the full control effect.
SMILES,HCMV antiviral,HCV inhibitor,MARV entry inh,LASV entry inh,FMDV inh
CCCN(CCC)C(=O)CSc1nc2ccccc2c(=O)n1C1CCCC1,?,11µM*,?,-29%,-15%
CCOCCCn1c(SCC(=O)Nc2oc(C)c3c(C)n[nH]c(=O)c23)nc2ccccc2c1=O,-11,8%,2%[46.1 µM],-3%,-11%
Cc1ccc(O)c(Nc2nc(-c3ccccc3)nc3ccccc23)c1,-30,-29%,?,-6%,-16%
CCN1CCCC1CN(Cc1cc2ccc(C)c(C)c2[nH]c1=O)C(=O)Nc1ccccc1OC (configuration not stated),12,?,18µM*,-1%,2%
COc1ccc(CCNC2=C(Cl)C(=O)N(CCc3ccc(OC)c(OC)c3)C2=O)cc1OC,44,2.5µM*,?,?,10µM*
C=CCNC(=O)c1cc([N+](=O)[O-])cc2c(=O)[nH]c(Nc3ccc(Cl)c(Cl)c3)nc12,.,.,.,.,-11%
Cn1c(NC[C@@H](O)c2ccccc2)nc2c1c(=O)n(Cc1ccc(Cl)cc1)c(=O)n2C,.,.,-7%,.,.
COc1ccccc1C(=O)N(CCC1CCCN1C)c1nc2ccccc2s1 (configuration not stated),-77*,9%,?,?,?
Cc1nc2ccc(NC(=O)CCS(=O)(=O)c3ccccc3)cc2s1,-2,-9%,?,22%,44%
CN(C)S(=O)(=O)c1cccc(C(=O)Nc2ccccc2)c1,15,-28%,2%[46.1 µM],-3%,-3%
Nc1nc[nH]c(=O)c1N=Cc1ccccc1,?,23%,0%[46.1 µM],0%[46.1 µM],-9%
CCCCN(C(=O)CC1CCCCC1)c1c(N)n(CCCC)c(=O)[nH]c1=O,56,.,.,.,-10%
COc1ccc(/C=N/NC(=O)c2cccc([N+](=O)[O-])c2)cc1OC(=O)c1ccccc1,-35,11µM*,?,?,33%
CC1CCc2c(sc3nc(C4CC4)nc(N4CCN(C(=O)c5ccco5)CC4)c23)C1 (configuration not stated),-86*,4.5µM*,?,?,25µM*
CC(C)(C)C1CCC(C(=O)OCC(=O)Nc2ccc3[nH]c(=O)[nH]c3c2)CC1 (configuration not stated),-72*,19%,?,18%[46.1 µM],-21%
N/C(=N\OC(=O)c1ccoc1)c1ccc(Br)cc1,33,0%,.,.,56%
CN(C)CCCn1c2c3ccccc3ccc2c2oc(=O)c3ccccc3c21,-92*,?,?,?,-8%
CCCn1c(SC(C)C(=O)O)nc2ccccc21 (configuration not stated),.,-2%,4%,11%,-9%
C/C=C(\C)C(=O)OC1c2c(ccc3ccc(=O)oc23)OC(C)(C)C1OC(C)=O (configuration not stated),-32,-9%,-22%,-3%,-12%
Cc1ccc(S(=O)(=O)N2CCCc3cc(NS(=O)(=O)c4cc(F)ccc4F)ccc32)cc1,-21,.,.,?,-30%
CCN(CC)c1ccc(NC2=C(Cl)C(=O)c3ccccc3C2=O)cc1,.,?,4µM*,5.6µM*,?
CCOC(=O)C1=C(C)N(CCCC(=O)O)C(=O)NC1c1ccc2ccccc2c1 (configuration not stated),10,16%,.,.,-9%
Cc1ccc(C(=O)C2CCN(CC(=O)Nc3ccccc3C)CC2)cc1,-63*,?,?,.,-25%
COCCn1c(SCC(=O)NCc2ccc(F)cc2)nc2ccccc21,2,-19%,3%[46.1 µM],-2%[46.1 µM],10%
Cc1ccc(-c2csc(Nc3ccccn3)n2)cc1,-8,-26%,2µM*,?,-62%
CC(C)(O)[C@@H]1CCC[N+]2(C)CCCC[C@H]12 (some centres not stated),.,.,.,.,-10%
CCc1c(C)sc(NC(=O)c2cccs2)c1C(=O)OC(C)C,?,?,9.2µM*,?,.
CCOc1ccc(CCN2C(=S)N([C@@H](CC(C)C)CN3CCC[C@@H]3CN3C(=S)NC[C@@H]3CC(C)C)C[C@@H]2Cc2ccc(O)cc2)cc1,-98*,.,.,.,-22%
Cc1cccc(C)c1NC(=O)C(Nc1ccccc1)c1ccccc1F (configuration not stated),8,.,.,.,.
Cc1c(C(=O)Nc2ccc(F)c(F)c2)oc2ccc(S(=O)(=O)N3CCCCC3)cc12,-20,6.3µM*,?,16%[46.1 µM],14µM*

# Screens from PubChem BioAssay.
